This is a sample that favours compounds with a hit; in the whole collection about 3.4% have one here.
MITF inh = MITF inhibitors, primary screen, biochemical, AlphaScreen, human; Microphthalmia-associated transcription factor (Homo sapiens), O75030; inhibition, % at 2.6 µM; AID 1259374, 2018; AlphaScreen MITF homodimerization, bead proximity signal; 650,000 tested, 0.91% active; in the data active = inhibition above about 50%;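 note: 0% = vehicle wells with protein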
TEAD-YAP block = TEAD-YAP interaction inhibition, primary screen, TEAD-YAP interaction inhibitor project, luminescence, HEK-TIYL cells; TEAD-Gal4/YAP UAS-luciferase luminescence; inhibition, % at 9.12 µM; 640,000 tested, 1.4% active; AID 1259422, 2018; in the data active = inhibition above about 32%;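 note: 0% = median of test compound wells and 100% = reference inhibitor wells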
FBW7 activator = FBW7 E3 ligase activators, primary screen, biochemical, AlphaScreen, human; F-box/WD repeat-containing protein 7 (Homo sapiens), Q969H0; AlphaScreen FBW7–phospho-cyclin E peptide binding, activator screen; normalized activity (activation), % at 26.1 µM; 650,000 tested, 0.13% active; AID 1259310, 2017; in the data active = normalized activity above about 1.9%;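 note: purified mutant Fbw7 with reduced substrate affinity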
GPR151 activ = activators of human GPR151, primary screen, cell-based, PathHunter beta-arrestin, luminescence. G-protein coupled receptor 151 (Homo sapiens), Q8TDV0. 650,000 tested, 1% active. AID 1508602, 2020. PathHunter beta-arrestin GPR151 cells. activation, % at 11.2 µM; in the data active = activation above about 4.9%;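 note: 0% = median of compound wells and 100% = cells with positive control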
Target sequence (Q8TDV0 whole entry, looked up): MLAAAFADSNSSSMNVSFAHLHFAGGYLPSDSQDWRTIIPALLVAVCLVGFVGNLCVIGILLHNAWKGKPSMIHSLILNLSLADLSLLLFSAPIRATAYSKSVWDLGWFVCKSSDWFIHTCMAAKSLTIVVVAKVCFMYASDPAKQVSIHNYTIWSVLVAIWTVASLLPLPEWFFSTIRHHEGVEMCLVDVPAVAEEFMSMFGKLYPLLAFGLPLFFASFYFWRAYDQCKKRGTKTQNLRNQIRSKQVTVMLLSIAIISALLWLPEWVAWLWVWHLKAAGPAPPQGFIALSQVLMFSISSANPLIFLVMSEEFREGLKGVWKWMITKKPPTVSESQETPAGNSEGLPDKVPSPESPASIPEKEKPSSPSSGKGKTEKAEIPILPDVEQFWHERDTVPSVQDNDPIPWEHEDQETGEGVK
MITF inh conf = MITF inhibitors, retest of hits, confirmation, biochemical, AlphaScreen, triplicate | AID 1259372, 2018 | shares compounds with MITF inh | inhibition, % at 2.6 µM | AlphaScreen MITF homodimerization, biotin/His-MITF beads | 4,700 tested, 16% active;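 active = inhibition above a cutoff derived from the DMSO control wells, cut at about 28% in these data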;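 note: 0% = MITF dimer wells with DMSO only; inhibitors lower the bead chemiluminescence by keeping MITF from dimerizing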
AS interf DR = AlphaScreen optical interference compounds, dose response, counter-screen, biochemical, HTS; shares compounds with MITF inh; AlphaScreen optical interference counterscreen, cell-free; IC50, µM; 480 tested, 6% active; call rule not given here
AlphaScreen intf2 = AlphaScreen optical interference compounds, counter-screen for MITF inhibitor project, biochemical, triplicate | 4,700 tested, 7.6% active | shares compounds with MITF inh | inhibition, % at 2.6 µM | LysRS AlphaScreen counterscreen, signal interference | AID 1259376, 2018;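 active = inhibition above a cutoff derived from the DMSO control wells, cut at about 30% in these data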
Starred values were filed as active, the others as inactive; . = no result shown; ! = a repeat was not active.

SMILES	MITF inh	TEAD-YAP block	FBW7 activator	GPR151 activ	MITF inh conf	AlphaScreen intf2	others
Cc1c(NC(=S)NC(=O)/C=C/c2ccco2)cccc1C(=O)O	67.3*	0.0	-0.4	1.5	60.3*	22.7	AS interf DR=>6.48
O=C(NCc1ccccc1)N1CCN2C(=O)[C@@H]3CSCN3C(=O)[C@H]2C1	74.7*	2.1	-0.5	-0.6	74.7*	-4.8	AS interf DR=>6.48
CCOC(=O)CSC1=C(C#N)C(c2ccccc2I)C(C(=O)OCC)C(=O)N1 (stereo not drawn)	13.4	4.9	0.5	-1.1	.	.
CCn1c(SCC(=O)NCC(F)(F)F)nnc1-c1cccs1	8.0	2.9	0.0	1.0	.	.
COC(=O)C1=C(C)Nc2ncnn2C1c1cccc(OC)c1 (stereo not drawn)	18.7	-2.4	0.0	1.0	.	.
O=c1cc(CSc2nnnn2-c2ccc(O)cc2)nc2sc3ccccc3n12	15.4	7.8	0.1	0.2	.	.
CC(=O)c1ccc(C)cc1OC(=O)c1ccccc1C	1.1	-1.4	0.0	2.1	.	.
O=C(Nc1nc(-c2ccccc2)c(C(=O)c2ccccc2)s1)c1cc(Cl)ccc1[N+](=O)[O-]	-0.2	1.4	-0.1	1.2	.	.
CCCNC(=O)c1cnc(NC2CCN(Cc3ccccc3)CC2)s1	73.9*	2.1	0.1	-1.2	-5.0	9.2
O=S(=O)(Cc1ccccc1)N1CCN(Cc2ccc(Br)cc2)CC1	58.8*	1.1	-0.3	1.5	10.4	8.7
Fc1ccc(CN2CCN(Cc3ccco3)CC2)cc1	70.1*	4.4	0.2	-0.5	-9.6	-2.1
COc1ccc(C(=O)OCCCC(=O)c2ccc(F)cc2)c(OC)c1	6.2	-0.4	0.0	2.1	.	.
O=C1N[C@@H](CO)C(=O)N2CCN(C(=O)OCc3ccccc3)C[C@H]12	0.2	0.9	0.1	0.0	.	.
CN(CCc1ccccn1)Cc1ccccc1F	79.4*	-1.0	0.2	0.5	1.6	19.2
Cc1nccn1CCNC(=O)c1cccn(C)c1=O	6.5	0.0	0.0	0.6	.	.
CCN1C(=O)C(CC(=O)Nc2cccc(C)c2)SC1=Nc1ccc(OC)cc1OC (stereo not drawn)	54.9*	29.6	0.0	0.8	1.6	1.1
Cc1ccc(-n2[nH]c(C)c(/C=N/c3ccccn3)c2=O)cc1	-7.3	4.9	-0.3	-2.9	.	.
CC1Cc2ccccc2N1C(=O)CNCC(c1ccccc1)N(C)C (stereo not drawn)	66.8*	-3.1	-0.7	-0.3	16.0	25.1
O=C(CN1CCCC1)Nc1c2c(nc3ccccc13)N(Cc1ccccc1)CC2	29.7	7.5	-0.1	-0.5	.	.
COc1cc(OC)c(OC)cc1CN1CCN(C2CCN(Cc3ccccc3)CC2)CC1	58.5*	-1.8	0.2	-1.9	1.8	1.3
CCOC(=O)c1c(NC(=O)c2cc3ccccc3oc2=O)sc2c1CCN(C)C2	15.7	10.2	-0.1	-0.6	.	.
CC(C)[C@@H]1NC(=O)[C@H]2CN(C(=O)NCc3ccccc3)CCN2C1=O	80.5*	11.2	0.2	-0.9	70.1*	-7.5	AS interf DR=>6.48
COc1ccc(Br)cc1CN1CCN(Cc2cccnc2)CC1	59.0*	-3.1	-0.1	1.4	15.6	15.9
CNC(=O)c1cc(F)ccc1Nc1cc(Nc2ccc3c(c2)CC(=O)N3)ncc1C(F)(F)F	4.1	1.4	-0.1	-1.8	.	.
O=C(COC(=O)c1cc(=O)c2ccccc2o1)NCc1ccc(Cl)cc1	51.5*	10.8	0.4	-1.0	-9.1	-4.7
SMILES	MITF inh	TEAD-YAP block	FBW7 activator	GPR151 activ	MITF inh conf	AlphaScreen intf2	others
CCN(C(=O)Cn1ncc2c1-c1cc(C)ccc1OC2)c1cc(OC)ccc1OC	70.5*	10.2	0.2	2.9	5.5	18.2
Cc1ccc(/C=N/NC(=O)CCN2CCN(C)CC2)cc1	54.1*	1.0	-0.3	-0.1	6.7	-0.1
CN(C)c1ccc(C(=O)NCc2ccc3c(c2)CCO3)cc1	-4.5	-2.7	1.1	-0.2	.	.
CCOc1ccc(CN2CCN(C3CCC(C)CC3)CC2)cc1 (stereo not drawn)	71.0*	2.9	-0.1	0.0	2.8	9.0
COC(=O)c1ccccc1N=C/C(C(C)=O)=C(\O)c1ccc(OC)cc1	12.3	1.3	-0.1	-2.6	.	.
O=C(CC1S/C(=N/N=C/c2ccccc2C(=O)O)NC1=O)Nc1ccccc1 (stereo not drawn)	-1.7	6.5	0.0	-0.4	.	.
Cc1ccc(S(=O)(=O)Nc2ccc(Br)cc2)cc1S(=O)(=O)Nc1ccc(Br)cc1	52.7*	5.1	0.2	-0.4	15.7	10.5
CC1=CC(C)(C)N(C(=O)CNCCN2CCOCC2)c2cc(C)ccc21	58.8*	5.0	0.2	-0.2	8.9	23.2
O=C(c1ccccn1)N1CCN(c2ccc(-c3ccccn3)nn2)CC1	123.4*	-9.9	-1.5	-1.1	112.0*	100.6*
C/C(CC(=O)Nc1cccc(C(F)(F)F)c1)=N\NC(=O)c1cccc(C)c1O	-0.5	2.1	-0.2	-0.4	.	.
O=C1c2cccnc2C(=O)N1c1ccc(F)cc1	51.0*	3.1	-1.0	0.8	2.2	15.4
COCC(=O)NCCNc1nc2c(c(=O)n(C)c(=O)n2C)n1Cc1cc(C)ccc1C	76.7*	6.5	0.0	-0.3	1.0	9.2
COc1cc(CN2CCN(S(=O)(=O)c3ccc(C)cc3)CC2)cc(OC)c1OC	51.8*	6.9	0.8	-1.1	-0.6	11.9
CC1Cc2ccccc2N1C(=O)CN1CCN(C)CC1 (stereo not drawn)	77.4*	4.6	-0.1	-1.4	-16.4	-0.2
CC(C)NC(=O)C1CCN(Cc2cccc(OCc3ccccc3)c2)CC1	57.0*	4.6	0.6	-0.2	-10.2	-6.5
CCNC(=S)NNC(=O)c1ccc(NC(=O)CC#N)cc1	-6.5	-0.5	-0.2	-1.2	.	.
N#CC1=C(N)N(c2ccc(F)cc2)C2=C(C(=O)CCC2)C1c1cccnc1 (stereo not drawn)	6.2	5.7	-0.1	2.0	.	.
CC(=O)NC1(c2ccccc2F)CCN(C(=O)CCC(=O)O)CC1	76.5*	3.1	0.0	-0.6	4.1	16.1
CN(C)c1ccc(N=c2cc(-c3ccccc3)cc(-c3ccccc3)s2)cc1	54.2*	-2.7	-0.3	-1.6	12.2	16.9
COc1cc(OC)c(OC)cc1CN1CCN(C2CCCC2)CC1	17.6	-0.8	-0.2	-0.9	.	.
COc1ccc(S(=O)(=O)N2CCN(Cc3cccc(Br)c3)CC2)cc1	51.8*	-21.2	-0.1	0.3	6.7	14.2
COc1cccc(NC(=O)c2sc3nc(N)c(C#N)c(-c4ccc(C(C)C)cc4)c3c2N)c1	52.0*	-5.3	0.0	1.4	-2.5	-8.5
CC(C)N(CCNc1nc(NCCCN2CCCC2=O)nc2c1ncn2-c1ccsc1)C(C)C	4.7	6.9	0.0	0.7	.	.
O=C(NNC(=S)Nc1ccccc1)C(=O)NNC(=S)Nc1ccccc1	78.6*	-3.8	-1.0	-0.3	58.2*	-21.6
CCOC(=O)c1c(NC(=S)NC)sc(C)c1C	2.3	4.2	-0.3	0.8	.	.

Source: PubChem (The Scripps Research Institute Molecular Screening Center)
